TDP1 cell CPT – DT40-hTDP1 cell growth loss with CPT; chicken DT40 Tdp1-/-;hTDP1 cells + 20 nM CPT, ATP luminescence, 48 h; Potency, µM (series often up to 46.2 µM), for the others: at the top dose activity change, negative = growth inhibition, hits mostly inhibitors; actives 12% (n = 420,000); AID 686979; further: on the % scale 0 is the no-effect control and ±100 the full control effect; nearly all actives have a fitted effect of over 55% in size
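Cell growth measured by CellTiter-Glo luminescence after a minimum 48 h, 37 C compound exposure with 20 nM CPT in Tdp1-knockout DT40 cells stably expressing hTDP1, seeded 400/well; qHTS titration format.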
TDP1 cell noCPT – qHTS for Inhibitors of human tyrosyl-DNA phosphodiesterase 1 (TDP1): qHTS in cells in absence of CPT. DT40 Tdp1-/- hTDP1 cells, no CPT, ATP luminescence, 48 h. Potency, µM (doses to about 46.2 µM), for inactives: at the highest dose activity change, negative = growth inhibition, hits mostly inhibitors. actives 15% (n = 420,000); further: on the % scale 0 is the no-effect control and ±100 the full control effect; nearly all actives have a fitted effect of over 55% in size
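DT40 Tdp1-/-;hTDP1 cells, no CPT (DMSO vehicle only), 400 cells/well; compounds pin-transferred; ≥48 hr, 37 °C; CellTiter-Glo 30 min RT dark, luminescence read.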
HepG2 tox – counter-screen for TGF-b inhibitors: cytotoxicity in HepG2 cells; Potency, µM (doses to about 46.1 µM), without a hit: at the highest dose activity change, negative = cytotoxicity, hits mostly cytotoxic; HepG2 CAGA-GFP viability, ATP luminescence, 18 h; actives 0.76% (n = 410,000)
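HepG2 CAGA-GFP cells (1000/well, DMEM with 1% FBS) received compound, then TGF-beta at 500 pg/mL final, and were incubated 18 hours at 37 degrees C. Viability was read by CellTiter-Glo luminescence. Media-only wells were set as complete cell-killing and DMSO as no toxicity.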
HT1080-NT tox – kills 2HG-producing HT-1080-NT fibrosarcoma cells; HT-1080-NT fibrosarcoma viability, CellTiter-Glo ATP luminescence, 48 h; actives 1.6% (n = 360,000); Potency, µM (titrated, usually from 46.1 µM), inactives show at the highest dose activity, negative = less viability, usual class: cytotoxic;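 further: NT is the 2HG producing partner of a matched IDH1 knockdown line; 0% = DMSO-treated cells and -100% = media-only wells without cells; nearly all actives have a fitted effect of over 55% in size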
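Viability by CellTiter-Glo luminescence after 48 h compound exposure at 37C of HT-1080-NT cells (750/well, RPMI, 5% FBS). % activity scaled between DMSO wells and medium-only wells, then curve-fitted and categorized by curve class.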
HT1080 IDH1KD tx – toxicity to HT-1080 IDH1 knockdown cells (counter line) | HT-1080 IDH1 knockdown viability, ATP luminescence, 48 h | actives 2% (n = 360,000) | Potency, µM (highest dose often 46.1 µM), for inactives: at the highest dose activity, negative = toxicity, most hits filed as cytotoxic;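 further: 0% = DMSO wells and -100% = cell-free medium wells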
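In this qHTS, HT-1080 cells depleted of IDH1 are exposed for 48 h at 37 °C to compound titrations. Toxicity is scored from CellTiter-Glo luminescence, with DMSO as full viability and medium alone as none.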
TGFb SMAD3 inh – inhibitors of TGF-b signaling; HepG2 CAGA-GFP TGF-b/SMAD3 reporter, GFP fluorescence, 18 h; TGF-beta stimulated, 500 pg/mL final; Potency, µM (top dose mostly 46.1 µM), inactives show at the highest dose activity, negative = inhibition, most hits filed as inhibitors; actives 1.2% (n = 410,000); AID 588855; further: on the % scale 0 is the no-effect control and ±100 the full control effect; nearly all actives have a fitted effect of over 65% in size
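Read-out: total well GFP (ex488/em500-530) summed from mean per-cell fluorescence. Cells: HEPG2 CAGA-GFP, 1% FBS DMEM, 18 h at 37 degrees C with 500 pg/mL final TGF-beta. Unstimulated wells served as the full-inhibition control; stimulated DMSO wells = 0%.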
Starred values were filed as active, the others as inactive; ? = inconclusive; · = not tested or not shown; [ ] = dose if it differs, or a comment. Most compounds without a hit are left out; they make up all but 17% or so of the library. The call rests on the fitted dose curve; in most records, active means well fitted curve in the direction sought with a large enough effect; inconclusive means small, poorly fitted or top-dose-only effect, or another doubt; inactive means no such curve, though single readings can be large; an effect the other way counts as inactive or inconclusive. Potency means the concentration at half of the fitted maximal effect.

SMILES	TDP1 cell CPT	TDP1 cell noCPT	HepG2 tox	HT1080-NT tox	HT1080 IDH1KD tx	TGFb SMAD3 inh
CN(Cc1ccccc1)C(=O)COC(=O)c1cc([N+](=O)[O-])ccc1N1CCOCC1	-3%	?	-8%	2%	-8%	?
CCOC(=O)c1cc2n(n1)C(C(F)(F)F)CC(C)N2 (stereo not drawn)	-15%	-9%	7%	9%	15%	17%
Cc1cc(C)n(CCc2nc3c4ccccc4nc(N4CCN(c5ccccc5)CC4)n3n2)n1	2.9µM*	3.3µM*	-28%	·	·	-9%
Cc1ccc(NC(=O)CCCCCN2C(=O)c3ccccc3C2=O)nc1	-1%	?	-2%	7%	5%	10%
COc1ccc(CN(C(=O)/C=C/C(=O)c2ccc(OC)cc2O)C(C(=O)NC2CCCCC2)c2ccncc2)cc1 (stereo not drawn)	?	?	5%	0%	-4%	?
CC(=O)N1CCc2cc(S(=O)(=O)CCC(=O)N3CCN(c4cc(C)ccc4C)CC3)ccc21	?	21µM*	-1%	21%	4%	-1%
N#Cc1ccc(NC(=O)c2ccc3c(c2)nnn3C2CCCC2)cc1	-16%	-10%	23%	·	·	?
COc1ccc(CCNC(=O)Cn2nnc(C(=O)Nc3cccc(C)c3C)c2N)cc1OC	-11%	1%	0%	1%	-19%	-19%
Cn1nc(-c2ccc(C(=O)N3CCN(Cc4ccccc4)CC3)cc2)c2ccccc2c1=O	23µM*	18µM*	-36%	-9%	-9%	0%
COc1ccccc1NC(=O)c1coc(=O)c(Br)c1	0.73µM*	2.1µM*	-2%	-14%	-16%	-29%
CN(C)c1ccc(C=C2SC(=S)NC2=O)cc1	0%	?	8%	0%	-1%	61%
Cc1ccc(NC(=O)NNC(=O)Cn2nc(-c3ccccc3)c(-c3ccccc3)c(C#N)c2=O)cc1	?	?	2%	4.6µM*	5.2µM*	?
CCCNC(=O)C1(C)CCN(C(=O)Cc2ccc(OC)c(OC)c2)C1 (stereo not drawn)	13%	5%	-3%	28%	14%	2%
NS(=O)(=O)c1ccc(CCNc2ccn3nc(-c4ccccc4)cc3n2)cc1	26µM*	?	-8%	17%	13%	23%
COc1cccc(CN(C)C(=O)c2ccc(S(=O)(=O)Nc3cccc(C)c3C)cc2)c1OC	18µM*	18µM*	-25%	-12%	-24%	-14%
c1ccn2cc(-c3ccc4c(c3)OCCO4)nc2c1	15µM*	26µM*	-82%	?	?	0%
CCOc1ccc(-c2cc(C(=O)N/N=C(\C)c3cccnc3)c3ccccc3n2)cc1	?	?	-12%	?	?	-25%
CCCCS(=O)(=O)Nc1ccc(C)cn1	?	?	-47%	2%	10%	?
Cc1ccccc1S(=O)Cc1ccc(C(=O)N2CCN(C3CCCCC3)CC2)o1 (stereo not drawn)	-25%	?	-5%	-3%	-11%	7%
CC(C)(C)NC(=O)C(c1cccs1)N(CC1CCCO1)C(=O)c1ccc(-c2ccccc2)[nH]1 (stereo not drawn)	23µM*	21µM*	-24%	-9%	-18%	?
COC(=O)c1ccccc1NC(=O)CCS(=O)(=O)c1nc(-c2ccc3c(c2)OCO3)cc(C(F)(F)F)n1	2.9µM*	3.3µM*	-30%	·	·	0%
COc1cc(-c2cc3nc(NCCc4ccc(S(N)(=O)=O)cc4)ccn3n2)cc(OC)c1OC	23µM*	21µM*	-20%	-18%	-21%	8%
COc1cccc(NC(=O)CSc2nc3ccccc3c(=O)n2C)c1	16µM*	23µM*	-20%	-1%	?	-1%
C#CC(=O)CC1(CN(Cc2ccccc2)C(=O)OC(C)(C)C)CCCCC1	12µM*	10µM*	-51%	-13%	-11%	?
CCOC(=O)c1cc(NC(=O)c2ccc(Cl)cc2)c(=O)n2c1oc1ccccc12	-2%	0%	-2%	·	·	3%
SMILES	TDP1 cell CPT	TDP1 cell noCPT	HepG2 tox	HT1080-NT tox	HT1080 IDH1KD tx	TGFb SMAD3 inh
O=C(Nc1ccncc1)c1cc(-c2ccccc2)nc2ccccc12	?	21µM*	-19%	-26%	?	6%
Fc1ccc(-n2ncc3c(N4CCCCCC4)ncnc32)cc1	12µM*	?	-13%	·	·	1%
Cc1ncc(CO)c(CNc2ccc(-c3nc4ccccc4[nH]3)cc2)c1O	-10%	20%	-55%	-13%	-15%	-15%
COc1cc(C(=O)NC(=S)NC(C)C)cc(OC)c1OC	-26%	?	-11%	3%	0%	9%
CCCCc1nnc(SCC(=O)Nc2nccs2)n1C	-8%	27%	5%	3%	7%	-1%
COc1cccc(Nc2nc3cc(C)ccc3cc2C)c1	?	?	-30%	-6%	-6%	-15%
Cc1ccc(-n2c(Cn3nc(C(F)(F)F)cc3C)n[nH]c2=S)cc1	-10%	-7%	4%	7%	3%	-7%
O=C(NCc1cccnc1)c1ccc(COc2cccc3ccccc23)o1	?	?	-25%	-20%	?	10%
CCc1ccc(CNC(=O)CC2C(=O)NCCN2Cc2ccccc2F)nc1 (stereo not drawn)	-18%	5.2µM*	-3%	2%	-16%	-1%
Cc1cc(C)c(S(=O)(=O)NCC(=O)NCc2cc(=O)n(C)c(=O)n2C)c(C)c1	-1%	4%	-42%	2%	1%	-4%
C[C@@H](Nc1nc(Cl)nc2nc[nH]c12)c1ccccc1	20µM*	16µM*	-16%	·	·	-10%
COc1ccccc1N1CCN(C(=O)COc2cccc3ccccc23)CC1	23µM*	?	-23%	2%	22%	-1%
Cc1cc(C)c(C#N)c(SCC(=O)c2cc(C)n(CCc3ccccc3)c2C)n1	18µM*	18µM*	-17%	0%	-10%	4%
O=C(C[C@H]1CC[C@@H](NC(=O)Cc2cccnc2)[C@@H](CO)O1)NCc1ccc2c(c1)OCO2	4%	6%	·	27%	22%	·
Cc1ccc(NC(=O)NCc2nc3ccccc3n2C)cc1	?	23µM*	-17%	3%	1%	-2%
